We go through 8 compounds from PubChem BioAssay (NCATS).

Where “and” joins values, the source holds several entries; their conditions need not be identical. Equal entries are not always repeated. Records with an inconclusive call do not appear. More than one record can exist for a structure, and the calls need not agree. Calls of active or inactive are those of the source. Unless noted, calls follow the shape of the dose curve; as a rule, active = well fitted curve in the direction sought with a large enough effect; inconclusive = small, poorly fitted or top-dose-only effect, or another doubt; inactive = no such curve, though single readings can be large; an effect the other way counts as inactive or inconclusive.

A short description of test [1]: NCATS anti-infectives library activity on HEK293 viability as a counter-qHTS vs the C. elegans viability qHTS (AID 1745854). Also: % is scaled to controls: 0 for no effect and ±100 for the full control effect. An outline of the steps: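 CellTiter-Glo luminescence, read on a CCD imager, scored viability of HEK293 cells after 24 hr compound exposure at 37C. Library tested in several concentrations, 1:5 steps, up to 41.7 uM; digitonin served as control.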

Test [2] in a line: NCATS anti-infectives library activity on the primary C. elegans qHTS viability assay (AID 1745855; calls by dose curve; also: potency is read from the fitted curve at half-maximal effect). An outline of the steps: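 Titration-based screen in worms: eggs hatched overnight in M9, L1 larvae fed TOP10 capsules in S medium with compound, incubated 21 °C for 7 days; fluorescent objects gated by size and intensity at days 0, 3 and 7.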
In general terms: Quantitative high-throughput screening tests each substance at several concentrations.

Test [3] deals with Glutathione peroxidase 1 (Homo sapiens) (UniProt P07203). Put plainly: Primary qHTS Assay for Inhibitors of Recombinant Selenoprotein Glutathione Peroxidase 1 (GPX1) (AID 1845191). Also: nearly all actives have a fitted effect of over 65% in size. An outline of the steps: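 GR-coupled readout: NADPH consumption tracked by fluorescence, ex 340/em 450 nm, at t=0 and after 15 min at RT. Final mix 10 nM GPX1, 1 mM GSH, 0.5 mM CHP, 0.5 mM NADPH, 100 nM GR, 0.01% BSA, following 30 min enzyme–compound preincubation.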
Glutathione peroxidase 1 (Homo sapiens), sequence (P07203 whole entry, looked up): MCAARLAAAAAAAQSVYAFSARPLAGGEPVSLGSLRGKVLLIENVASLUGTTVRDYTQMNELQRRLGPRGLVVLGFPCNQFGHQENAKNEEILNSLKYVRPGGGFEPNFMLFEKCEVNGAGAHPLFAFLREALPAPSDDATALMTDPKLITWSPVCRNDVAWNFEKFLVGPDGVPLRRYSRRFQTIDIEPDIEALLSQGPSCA

Test [4] has as its target Phospholipid hydroperoxide glutathione peroxidase GPX4 (Homo sapiens) (UniProt P36969). Put plainly: Primary qHTS Assay for Inhibitors of Recombinant Selenoprotein Glutathione Peroxidase 4 (GPX4) (AID 1845192). Also: nearly all actives have a fitted effect of over 65% in size. Also: potency is read from the fitted curve at half-maximal effect. An outline of the steps:
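Steps: GPX4 plus compound, 30 min RT; add GR/GSH/NADPH master mix; start with cumene hydroperoxide; read 340/450 nm fluorescence at 0 and 15 min. Finals were 200 nM GPX4, 1 mM GSH, 0.5 mM CHP, 0.5 mM NADPH, 100 nM GR.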

Test [5] concerns the target Luciferin 4-monooxygenase (Photinus pyralis) (UniProt P08659). Briefly: Primary firefly luciferase (FLuc) qHTS assay for identification of artifact compounds. (AID 1845220). Also: nearly all actives have a fitted effect of over 60% in size. An outline of the steps: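 Enzymatic FLuc inhibition assay: compounds pre-exposed to luciferin/ATP (10 uM each) for 15 min, then purified P. pyralis enzyme at 10 nM added. Read-out: luminescence at 5 min.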

Test [6] in a line: Primary fluorescence-based thiol-reactive (MSTI) qHTS assay for identification of artifact compounds. (AID 1845221).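 Also: series mostly up to about 54 µM; thiol-reactive compounds lower the probe fluorescence signal; nearly all actives have a fitted effect of over 65% in size.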 An outline of the steps: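 One-hour, room-temperature, dark incubation of compound with 4 uM MSTI in PBS (pH 7.4, 2% DMSO) precedes a fluorescence read at 525 nm excitation, 598 nm emission; Hill-equation fitting yields concentration-response values.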
In test [7] the test system is Nanoluciferase (engineered Oplophorus gracilirostris luciferase). Put plainly: Primary Nanoluciferase (NLuc) qHTS assay for identification of artifact compounds. (AID 1845222).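 Also: NLuc secreted into diluted conditioned medium of S16 cells; series mostly up to about 54 µM; 0% = DMSO and -100% = no enzyme.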 An outline of the steps: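 S16 cell supernatant NLuc, 1:55; cpds qHTS; 15 min RT dark; Nano-Glo substrate 1:100, 5 min; luminescence; Hill fit of % inhibition.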
A short description of test [8]: Quantitative High-Throughput drug screen in 47 multiple myeloma cell lines against the NCATS MIPE library collection: FR4_PLB cell viability assay (AID 1918924; also: nearly all actives have a fitted effect of over 35% in size; also: potency is read from the fitted curve at half-maximal effect). An outline of the steps:
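Steps: seed 500 cells per well; pin-transfer MIPE 4.0 library; incubate 48 h at 37C, 5% CO2, humidified; add CellTiter-Glo, 5 min room temperature; read luminescence.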

Test [9] is described as follows: Quantitative High-Throughput drug screen in 47 multiple myeloma cell lines against the NCATS MIPE library collection: Delta47_JCRB cell viability assay (AID 1918925; also: nearly all actives have a fitted effect of over 45% in size; also: potency is read from the fitted curve at half-maximal effect). An outline of the steps:
(§1)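 qHTS of the MIPE 4.0 collection: 500 myeloma cells/well, 48 h drug exposure at 37C in 5% CO2, then CellTiter-Glo for 5 min at room temperature before luminescence reading.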

Test [10] can be described thus: Quantitative High-Throughput drug screen in 47 multiple myeloma cell lines against the NCATS MIPE library collection: EJM_DSMZ cell viability assay (AID 1918926; also: nearly all actives have a fitted effect of over 30% in size; also: potency is read from the fitted curve at half-maximal effect). An outline of the steps:
as §1

Test [11] can be described thus: Quantitative High-Throughput drug screen in 47 multiple myeloma cell lines against the NCATS MIPE library collection: ARP1_JJKsccF8 cell viability assay (AID 1918928; also: nearly all actives have a fitted effect of over 40% in size; also: potency is read from the fitted curve at half-maximal effect). An outline of the steps: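 Viability screen: myeloma cells (500/well) incubated 48 h at 37 °C, humidified 5% CO2, with pinned library compounds; CellTiter-Glo added, luminescence read; DMSO wells set 100%, medium-only wells 0%.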

Test [12] addresses Phenylethanolamine N-methyltransferase (Homo sapiens) (UniProt P11086). Put plainly: Confirmatory Screen for Target Class Profiling of Small Molecule Inhibitors of Methyltransferases (AID 1745852). To be noted: MTase-Glo luminescence, SAH detection, recombinant enzyme; measured here: PNMT max response; stronger effect = lower value.
A short description of test [13]: Primary redox qHTS assay for identification of artifact compounds. (AID 1845223). An outline of the steps: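 Redox-cycling detection via DTT (250 uM final) oxidation coupled to Amplex Red (25 uM)/HRP (250 mU/mL) in HBSS. 15 min preincubation plus 30 min after DTT, room temperature. Ex/Em 525/598 nm; 4-parameter Hill fit against DMSO and 10 uM DA3003.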
A short description of test [14]: Quantitative High-Throughput drug screen in 47 multiple myeloma cell lines against the NCATS MIPE library collection: AMO1_DSMZ cell viability assay (AID 1918927; also: nearly all actives have a fitted effect of over 30% in size; also: potency is read from the fitted curve at half-maximal effect). An outline of the steps: as §1
Test [15] can be described thus: Quantitative High-Throughput drug screen in 47 multiple myeloma cell lines against the NCATS MIPE library collection: ARD_JJKsccE7 cell viability assay (AID 1918929; also: potency is read from the fitted curve at half-maximal effect;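 as to viability: 100% = DMSO-only wells and 0% = media-only wells without cells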). An outline of the steps: as §1
Test [16] in a line: Viability counterscreen for antagonist of constitutive androstane receptor (CAR) against the NCATS DSHEA and TCM libraries (AID 1794837).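 Also: compound exposure lasted 24 h before viability reading; 0% is about no effect.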 An outline of the steps: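 Counterscreen performed in a 1536-well qHTS format using HepG2-CYP2B6-hCAR cells; samples titrated in the presence of 48 uM CITCO, with viability measured fluorometrically (405/540 nm) after 24 h.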
(The purpose of a counterscreen is to sort out artefacts and off-target activity.)

A short description of test [17]: Viability counterscreen for agonist of constitutive androstane receptor (CAR) against the NCATS DSHEA and TCM libraries (AID 1794838).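 Also: cells exposed to compound for 24 h; 0% is about no effect.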 An outline of the steps: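 Multiplexed counterscreen: after 24 h compound exposure with 0.75 uM PK11195, HepG2-CYP2B6-hCAR viability was quantified fluorimetrically (CellTiter-Fluor, 405/540 nm) prior to the ONE-Glo luciferase read.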

Test [18] concerns the target Nuclear receptor subfamily 1 group I member 3 (Homo sapiens) (UniProt Q14994). Briefly: Primary qHTS for agonist of constitutive androstane receptor (CAR) against the NCATS DSHEA and TCM libraries (AID 1794839).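 Also: HepG2 cells expressing human CAR with a CYP2B6 reporter plus PK11195 antagonist; luciferase reporter luminescence read with ONE-Glo; 0% is about no effect.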 An outline of the steps:
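Concentration–response screen in HepG2-CYP2B6-hCAR cells under 0.75 µM PK11195; 24 h exposure; luminescent reporter signal with multiplexed fluorescent viability.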

The nature of test [19]: HepG2 viability counterscreen (readout 2: ATP content) against the NCATS DSHEA and TCM libraries (AID 1794840).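 Also: HepG2 cells exposed to substances for about 24 h; 0% is about no effect.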 An outline of the steps:
(§2)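 After HepG2 cells attach for ~4 h, substances are added and incubated ~24 h at 37C, 5% CO2. GF-AFC fluorescence then CellTiter-Glo luminescence give protease and ATP readouts.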

A short description of test [20]: HepG2 viability counterscreen (readout 1: protease activity) against the NCATS DSHEA and TCM libraries (AID 1794841).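 Also: cells exposed to compounds for about 24 h before the protease read; 0% is about no effect.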 An outline of the steps: as §2

Phospholipid hydroperoxide glutathione peroxidase GPX4 (Homo sapiens), sequence (P36969 whole entry, looked up): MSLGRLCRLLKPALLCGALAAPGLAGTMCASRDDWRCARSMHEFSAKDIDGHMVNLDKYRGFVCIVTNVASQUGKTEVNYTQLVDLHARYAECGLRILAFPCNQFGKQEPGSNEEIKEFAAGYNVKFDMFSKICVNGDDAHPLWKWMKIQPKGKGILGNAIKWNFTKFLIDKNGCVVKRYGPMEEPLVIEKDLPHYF
Phenylethanolamine N-methyltransferase (Homo sapiens), sequence (P11086 whole entry, looked up): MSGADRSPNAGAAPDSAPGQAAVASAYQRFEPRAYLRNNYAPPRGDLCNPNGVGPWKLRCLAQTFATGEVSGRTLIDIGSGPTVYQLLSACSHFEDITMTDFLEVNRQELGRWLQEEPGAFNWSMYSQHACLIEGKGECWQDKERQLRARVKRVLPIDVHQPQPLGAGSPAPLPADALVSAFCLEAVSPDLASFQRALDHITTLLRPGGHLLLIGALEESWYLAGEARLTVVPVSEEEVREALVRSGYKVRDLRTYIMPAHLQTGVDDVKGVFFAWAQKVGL
Nuclear receptor subfamily 1 group I member 3 (Homo sapiens), sequence (Q14994 whole entry, looked up): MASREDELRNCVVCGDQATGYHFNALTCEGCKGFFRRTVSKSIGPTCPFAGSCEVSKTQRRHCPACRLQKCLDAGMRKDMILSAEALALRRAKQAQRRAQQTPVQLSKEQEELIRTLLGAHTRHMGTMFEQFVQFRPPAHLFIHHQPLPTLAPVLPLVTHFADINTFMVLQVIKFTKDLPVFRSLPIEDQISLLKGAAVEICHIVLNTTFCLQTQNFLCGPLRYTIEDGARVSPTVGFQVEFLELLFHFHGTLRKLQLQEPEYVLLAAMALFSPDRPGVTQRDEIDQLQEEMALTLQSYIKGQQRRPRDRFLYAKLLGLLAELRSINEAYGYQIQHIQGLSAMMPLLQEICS

With `CC(C)C[C@H](NC(=O)[C@@H](NC(=O)c1cccc(-c2ccccc2)n1)[C@@H](C)O)B(O)O`, the Potency result in test [1], in [3], in test [4], in test [5] and in [6] was “inactive” throughout. The Potency is 2.05 µM (active) in [2]; 0.0209 µM (active) in test [8]; 0.0166 µM (active) in test [9]; 0.0469 µM (active) in [10]; 0.0166 µM (active) in test [11]. The outcome in [7] is “inactive”.
Turning to `CCOC(=O)[C@@H](N)Cc1ccc(-c2cc(O[C@H](c3ccc(Cl)cc3-n3ccc(C)n3)C(F)(F)F)nc(N)n2)cc1`, the activity in test [12] is -6.64%. In addition, the Potency entry in [4], in test [5], in [6] and in test [13] was “inactive” throughout. Also, in test [7], the outcome was “inactive”. Besides, the Potency in test [9] was 23.5 µM (active); in test [14], 9.35 µM (active); in test [11] it was 14.8 µM (active); in test [15] it was 9.35 µM (active).
With `C[C@H](NC(=O)Cc1cc(F)cc(F)c1)C(=O)N[C@H](C(=O)OC(C)(C)C)c1ccccc1`, the Potency result in [1], in test [3], in test [4], in test [8], in [9] and in test [10] was “inactive” in each case. The Potency entry in test [14], in test [11] and in [15] was “inactive” each time.
`c1ccc2c(Oc3nc(Nc4ccc(N5CCOCC5)cc4)c4ncn(C5CCCCC5)c4n3)cccc2c1`: in [12], the activity was -3.02%. Besides, the Potency result in test [3], in test [4], in test [5], in test [13] and in test [8] was “inactive” throughout. In addition, the outcome in test [7] was “inactive”. For the same compound, the Potency in test [14] was 9.35 µM (active).
On to `CCCc1nc(C(C)(C)O)c(C(=O)O)n1Cc1ccc(-c2ccccc2-c2nn[nH]n2)cc1`, for which the Potency result in test [1], in test [8], in test [9], in [14], in [11] and in test [15] was “inactive” each time. Moreover, in [4], the Potency entry is “inactive and 17.8 µM (active)”.
Regarding `Cn1cc(-c2cnn3c(N)c(Br)c([C@H]4CCCNC4)nc23)cn1`, the activity in test [12] is -78.4%. The Potency result in [4] is “inactive”. Further, the Potency was 0.132 µM (active) in test [8]; 0.743 µM (active) in test [9]; 0.372 µM (active) in test [10]; 1.48 µM (active) in test [14]; 3.32 µM (active) in [11]; 1.05 µM (active) in test [15].
For the compound `COc1ccc(C(C)=O)c(O)c1`, the outcome in test [16], in test [17], in test [18], in [19] and in test [20] was “inactive” in each case. Also, the Potency result in [8], in test [9], in test [14], in test [11] and in [15] was “inactive” in each case.
On to `N#Cc1c(C2CCNCC2)cc(-c2c(O)cccc2OCC2CC2)nc1N`, for which, in [12], the activity is -6.86%. The Potency result in test [3], in [5], in test [6] and in [13] was “inactive” in each case. Further, the outcome in [7] was “inactive”. The Potency in test [8] was 23.5 µM (active); in [9], 16.6 µM (active); in test [10] it was 18.7 µM (active); in [14] it was 13.2 µM (active); in [15], 3.72 µM (active).
